# Reference: paper PMC7862700, “An all-to-all approach to the identification of sequence-specific readers for epigenetic DNA modifications on cytosine”
# Key:
# Test in all cases: DAPPL (digital affinity profiling via proximity ligation, sequencing); 10 mM Tris-HCl pH 7.5, 50 mM NaCl, 1 mM DTT, 4% glycerol, room temperature, 30 min; GST-TFs on glutathione beads, 16-mer random dsDNA library, 0.1% formaldehyde crosslink after washing; high values mean tight binding
# [1] = biological target: T1, FEV (Homo sapiens, UniProt Q99581 1-238); conditions: protein: recombinant; tags: N-terminal GST; dsDNA, one strand shown
# T1 sequence: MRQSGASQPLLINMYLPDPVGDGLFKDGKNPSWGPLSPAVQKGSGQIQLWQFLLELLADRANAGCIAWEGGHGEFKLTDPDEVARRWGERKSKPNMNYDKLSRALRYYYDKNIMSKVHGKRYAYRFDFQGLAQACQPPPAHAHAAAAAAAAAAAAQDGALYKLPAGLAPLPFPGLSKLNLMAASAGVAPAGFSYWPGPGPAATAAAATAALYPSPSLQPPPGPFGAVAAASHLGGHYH
# Outline: (§1)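 Binding signal is given per hexamer as its read frequency for a factor divided by its frequency in the tag-only sample. GST-fused human transcription factors were expressed in yeast, captured on glutathione beads, barcoded with DNA and pooled with that sample, then incubated with 200 nmole of a 16-mer random double-stranded DNA library in Tris/NaCl/DTT/glycerol buffer for 30 min at room temperature. The pools were then washed, crosslinked, proximity-ligated, amplified by PCR and sequenced on an Illumina NextSeq500.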
# [2] = biological target: ETV5 (Homo sapiens, UniProt P41161 1-510); conditions: protein: recombinant; tags: N-terminal GST; dsDNA, one strand shown
# Outline: as §1
# [3] = biological target: HSF1 (Homo sapiens, UniProt Q00613 1-529); conditions: protein: recombinant; tags: N-terminal GST; chain copies: 3; dsDNA, one strand shown
# Outline: as §1
# [4] = biological target: T2, SPIC (Homo sapiens, UniProt Q8N5J4 1-248); conditions: protein: recombinant; tags: N-terminal GST; dsDNA, one strand shown
# T2 sequence: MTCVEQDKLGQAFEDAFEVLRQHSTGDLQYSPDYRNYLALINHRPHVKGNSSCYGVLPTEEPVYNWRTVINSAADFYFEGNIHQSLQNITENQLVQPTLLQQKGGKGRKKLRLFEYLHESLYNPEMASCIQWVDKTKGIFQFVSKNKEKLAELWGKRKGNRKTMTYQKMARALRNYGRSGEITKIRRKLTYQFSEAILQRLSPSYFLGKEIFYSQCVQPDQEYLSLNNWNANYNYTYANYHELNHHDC
# Outline: as §1
# [5] = biological target: ELF4 (Homo sapiens, UniProt Q99607 1-663); conditions: protein: recombinant; tags: N-terminal GST; dsDNA, one strand shown
# Outline: as §1
# [6] = biological target: T3, ELK4 (Homo sapiens, UniProt P28324-2 1-405); conditions: protein: recombinant; tags: N-terminal GST; dsDNA, one strand shown
# T3 sequence: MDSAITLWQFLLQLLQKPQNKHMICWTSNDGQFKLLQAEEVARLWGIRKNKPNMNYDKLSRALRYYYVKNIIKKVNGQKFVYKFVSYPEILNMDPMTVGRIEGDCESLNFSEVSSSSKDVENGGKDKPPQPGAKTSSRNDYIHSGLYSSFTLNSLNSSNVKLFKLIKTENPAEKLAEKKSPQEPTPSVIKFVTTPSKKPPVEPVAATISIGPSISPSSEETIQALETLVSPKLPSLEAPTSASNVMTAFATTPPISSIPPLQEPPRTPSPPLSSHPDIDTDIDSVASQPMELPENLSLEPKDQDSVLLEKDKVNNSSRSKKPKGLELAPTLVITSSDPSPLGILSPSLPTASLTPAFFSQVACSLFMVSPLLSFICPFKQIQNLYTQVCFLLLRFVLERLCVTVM
# Outline: as §1
# [7] = biological target: T4, ETV2 (Homo sapiens, UniProt O00321 1-342); conditions: protein: recombinant; tags: N-terminal GST; dsDNA, one strand shown
# T4 sequence: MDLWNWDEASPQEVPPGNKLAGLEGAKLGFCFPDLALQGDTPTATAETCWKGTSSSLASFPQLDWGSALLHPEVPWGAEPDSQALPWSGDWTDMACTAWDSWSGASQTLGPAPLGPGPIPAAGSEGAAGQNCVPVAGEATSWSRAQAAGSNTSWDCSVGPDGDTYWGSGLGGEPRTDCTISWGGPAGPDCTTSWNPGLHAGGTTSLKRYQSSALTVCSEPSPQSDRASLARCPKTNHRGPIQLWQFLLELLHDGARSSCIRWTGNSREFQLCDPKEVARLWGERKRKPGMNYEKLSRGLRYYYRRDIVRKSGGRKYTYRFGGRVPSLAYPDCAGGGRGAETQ
# Outline: as §1
# [8] = biological target: T5, ELF3 (Homo sapiens, UniProt P78545 1-371); conditions: protein: recombinant; tags: N-terminal GST; dsDNA, one strand shown
# T5 sequence: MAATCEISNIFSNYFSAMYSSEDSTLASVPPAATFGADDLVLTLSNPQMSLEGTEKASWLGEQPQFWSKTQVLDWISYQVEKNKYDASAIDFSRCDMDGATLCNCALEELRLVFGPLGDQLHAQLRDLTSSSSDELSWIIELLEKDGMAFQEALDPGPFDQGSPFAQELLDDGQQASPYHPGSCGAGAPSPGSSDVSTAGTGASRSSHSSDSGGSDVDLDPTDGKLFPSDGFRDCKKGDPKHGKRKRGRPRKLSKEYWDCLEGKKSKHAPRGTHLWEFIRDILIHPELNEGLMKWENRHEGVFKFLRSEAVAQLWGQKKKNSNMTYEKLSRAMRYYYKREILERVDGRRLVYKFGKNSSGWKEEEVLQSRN
# Outline: as §1
# [9] = biological target: CRX (Homo sapiens, UniProt O43186 1-299); conditions: protein: recombinant; tags: N-terminal GST; dsDNA, one strand shown
# Outline: as §1
# [10] = biological target: ETV1 (Homo sapiens, UniProt P50549 1-477); conditions: protein: recombinant; tags: N-terminal GST; dsDNA, one strand shown
# Outline: as §1
# [11] = biological target: T6, ERF (Homo sapiens, UniProt P50548 1-548); conditions: protein: recombinant; tags: N-terminal GST; dsDNA, one strand shown
# T6 sequence: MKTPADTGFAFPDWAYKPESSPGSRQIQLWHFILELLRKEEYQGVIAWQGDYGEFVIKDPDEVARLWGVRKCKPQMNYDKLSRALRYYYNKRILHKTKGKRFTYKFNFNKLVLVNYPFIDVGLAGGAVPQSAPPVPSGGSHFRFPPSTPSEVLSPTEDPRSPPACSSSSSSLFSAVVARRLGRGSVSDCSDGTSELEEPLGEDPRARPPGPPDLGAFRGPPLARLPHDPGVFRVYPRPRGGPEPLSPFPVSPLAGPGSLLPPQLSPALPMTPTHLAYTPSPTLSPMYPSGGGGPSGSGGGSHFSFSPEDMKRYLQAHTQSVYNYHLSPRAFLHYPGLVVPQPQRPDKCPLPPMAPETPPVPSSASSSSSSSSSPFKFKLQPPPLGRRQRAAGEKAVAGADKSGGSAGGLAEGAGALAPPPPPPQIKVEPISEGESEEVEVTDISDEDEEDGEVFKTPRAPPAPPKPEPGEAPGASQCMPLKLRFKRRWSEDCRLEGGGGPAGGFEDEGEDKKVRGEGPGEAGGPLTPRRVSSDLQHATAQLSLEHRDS
# Outline: as §1
# [12] = biological target: T7, ETV3L (Homo sapiens, UniProt Q6ZN32 1-361); conditions: protein: recombinant; tags: N-terminal GST; dsDNA, one strand shown
# T7 sequence: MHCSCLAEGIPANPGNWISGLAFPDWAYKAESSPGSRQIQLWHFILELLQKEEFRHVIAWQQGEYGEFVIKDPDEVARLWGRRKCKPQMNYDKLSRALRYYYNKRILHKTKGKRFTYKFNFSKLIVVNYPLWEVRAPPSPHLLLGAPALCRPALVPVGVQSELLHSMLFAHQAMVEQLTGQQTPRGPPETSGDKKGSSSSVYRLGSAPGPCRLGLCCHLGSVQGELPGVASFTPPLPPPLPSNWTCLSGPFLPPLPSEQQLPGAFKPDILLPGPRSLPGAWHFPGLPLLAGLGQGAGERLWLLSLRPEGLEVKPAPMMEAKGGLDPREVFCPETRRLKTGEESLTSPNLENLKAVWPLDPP
# Outline: as §1
# [13] = biological target: T8, ETS2 (Homo sapiens, UniProt P15036 1-469); conditions: protein: recombinant; tags: N-terminal GST; dsDNA, one strand shown
# T8 sequence: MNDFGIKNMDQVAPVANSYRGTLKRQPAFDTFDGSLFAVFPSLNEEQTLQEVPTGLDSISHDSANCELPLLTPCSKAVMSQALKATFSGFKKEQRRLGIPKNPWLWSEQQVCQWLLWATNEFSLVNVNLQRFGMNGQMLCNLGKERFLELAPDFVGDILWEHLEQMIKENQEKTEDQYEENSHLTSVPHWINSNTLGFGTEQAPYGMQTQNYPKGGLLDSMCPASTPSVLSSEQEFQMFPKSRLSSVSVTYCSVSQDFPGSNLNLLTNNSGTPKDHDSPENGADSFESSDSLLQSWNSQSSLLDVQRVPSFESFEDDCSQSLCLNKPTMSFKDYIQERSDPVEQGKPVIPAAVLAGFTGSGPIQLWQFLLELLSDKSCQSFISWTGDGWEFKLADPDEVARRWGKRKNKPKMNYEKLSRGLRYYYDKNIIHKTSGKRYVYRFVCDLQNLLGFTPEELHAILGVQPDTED
# Outline: as §1
# [14] = biological target: T9, SPDEF (Homo sapiens, UniProt O95238 1-335); conditions: protein: recombinant; tags: N-terminal GST; dsDNA, one strand shown
# T9 sequence: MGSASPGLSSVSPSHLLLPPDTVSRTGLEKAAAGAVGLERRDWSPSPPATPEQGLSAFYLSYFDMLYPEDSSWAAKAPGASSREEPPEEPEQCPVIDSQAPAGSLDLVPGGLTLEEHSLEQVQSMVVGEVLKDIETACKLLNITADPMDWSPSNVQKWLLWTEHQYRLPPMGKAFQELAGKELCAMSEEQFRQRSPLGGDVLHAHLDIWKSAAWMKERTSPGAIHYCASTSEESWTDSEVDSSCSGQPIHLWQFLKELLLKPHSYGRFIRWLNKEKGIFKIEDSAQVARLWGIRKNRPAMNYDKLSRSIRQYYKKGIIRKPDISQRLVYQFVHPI
# Outline: as §1
# [15] = biological target: T10, ETV7 (Homo sapiens, UniProt Q9Y603 1-341); conditions: protein: recombinant; tags: N-terminal GST; dsDNA, one strand shown
# T10 sequence: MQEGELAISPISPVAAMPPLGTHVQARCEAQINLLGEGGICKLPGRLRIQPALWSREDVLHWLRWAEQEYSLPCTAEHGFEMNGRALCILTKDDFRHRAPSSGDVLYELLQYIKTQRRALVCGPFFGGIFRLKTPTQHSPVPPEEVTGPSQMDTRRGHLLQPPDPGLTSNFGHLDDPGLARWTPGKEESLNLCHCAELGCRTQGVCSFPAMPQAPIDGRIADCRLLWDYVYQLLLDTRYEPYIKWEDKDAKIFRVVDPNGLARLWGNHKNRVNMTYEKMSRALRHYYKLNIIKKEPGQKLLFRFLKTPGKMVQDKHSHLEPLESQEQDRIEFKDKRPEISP
# Outline: as §1
# [16] = biological target: T11, ELF5 (Homo sapiens, UniProt Q9UKW6-2 1-255); conditions: protein: recombinant; tags: N-terminal GST; dsDNA, one strand shown
# T11 sequence: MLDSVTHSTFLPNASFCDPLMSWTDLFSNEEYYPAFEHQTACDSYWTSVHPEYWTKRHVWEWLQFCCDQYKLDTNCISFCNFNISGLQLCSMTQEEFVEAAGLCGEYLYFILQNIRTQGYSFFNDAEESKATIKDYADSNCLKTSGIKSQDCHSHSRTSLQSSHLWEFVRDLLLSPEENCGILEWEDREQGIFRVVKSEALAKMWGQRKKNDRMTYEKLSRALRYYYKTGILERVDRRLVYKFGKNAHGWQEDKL
# Outline: as §1
# [17] = biological target: T12, ETV3 (Homo sapiens, UniProt P41162-2 1-143); conditions: protein: recombinant; tags: N-terminal GST; dsDNA, one strand shown
# T12 sequence: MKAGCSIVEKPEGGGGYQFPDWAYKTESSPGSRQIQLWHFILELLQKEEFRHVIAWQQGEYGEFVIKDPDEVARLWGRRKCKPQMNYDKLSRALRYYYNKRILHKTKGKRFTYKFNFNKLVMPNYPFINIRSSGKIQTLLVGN
# Outline: as §1
# [18] = biological target: ETV6 (Homo sapiens, UniProt P41212 1-452); conditions: protein: recombinant; tags: N-terminal GST; dsDNA, one strand shown
# Outline: as §1
# Sequence of CRX (O43186 whole entry): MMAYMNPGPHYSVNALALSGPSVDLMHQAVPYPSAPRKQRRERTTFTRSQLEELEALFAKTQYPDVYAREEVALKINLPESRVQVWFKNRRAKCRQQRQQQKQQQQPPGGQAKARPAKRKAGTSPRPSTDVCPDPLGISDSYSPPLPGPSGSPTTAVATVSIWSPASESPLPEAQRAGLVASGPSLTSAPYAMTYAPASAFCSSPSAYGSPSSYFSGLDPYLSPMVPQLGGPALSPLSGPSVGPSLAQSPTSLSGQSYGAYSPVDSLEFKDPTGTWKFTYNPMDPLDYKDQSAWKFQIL
# Sequence of ETV1 (P50549 whole entry): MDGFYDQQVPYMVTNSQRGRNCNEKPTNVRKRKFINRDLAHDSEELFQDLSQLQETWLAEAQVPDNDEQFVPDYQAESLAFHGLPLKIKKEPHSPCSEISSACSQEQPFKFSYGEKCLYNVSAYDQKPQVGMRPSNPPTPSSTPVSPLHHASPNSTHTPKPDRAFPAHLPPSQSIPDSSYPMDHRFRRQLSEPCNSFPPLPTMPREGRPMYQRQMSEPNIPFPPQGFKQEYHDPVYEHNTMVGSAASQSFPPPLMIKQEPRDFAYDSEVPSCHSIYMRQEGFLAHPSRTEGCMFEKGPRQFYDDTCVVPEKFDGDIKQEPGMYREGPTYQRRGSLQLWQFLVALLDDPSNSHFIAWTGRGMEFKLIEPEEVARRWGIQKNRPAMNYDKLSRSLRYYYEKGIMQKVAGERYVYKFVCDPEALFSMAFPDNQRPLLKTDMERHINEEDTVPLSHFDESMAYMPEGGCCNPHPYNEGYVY
# Sequence of ETV5 (P41161 whole entry): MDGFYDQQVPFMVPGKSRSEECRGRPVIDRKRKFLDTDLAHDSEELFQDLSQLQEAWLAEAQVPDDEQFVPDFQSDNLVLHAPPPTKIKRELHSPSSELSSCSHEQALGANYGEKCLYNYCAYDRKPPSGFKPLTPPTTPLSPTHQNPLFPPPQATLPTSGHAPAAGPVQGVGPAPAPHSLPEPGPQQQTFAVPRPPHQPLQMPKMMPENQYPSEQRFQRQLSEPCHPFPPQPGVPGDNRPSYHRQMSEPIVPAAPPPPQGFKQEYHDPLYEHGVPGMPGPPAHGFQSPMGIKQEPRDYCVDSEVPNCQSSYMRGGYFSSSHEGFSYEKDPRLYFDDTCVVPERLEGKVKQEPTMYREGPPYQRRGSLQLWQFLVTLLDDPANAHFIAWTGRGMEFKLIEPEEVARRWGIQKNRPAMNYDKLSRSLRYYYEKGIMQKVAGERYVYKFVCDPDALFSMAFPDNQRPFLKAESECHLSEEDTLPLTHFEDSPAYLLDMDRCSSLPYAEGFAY
# Sequence of ETV6 (P41212 whole entry): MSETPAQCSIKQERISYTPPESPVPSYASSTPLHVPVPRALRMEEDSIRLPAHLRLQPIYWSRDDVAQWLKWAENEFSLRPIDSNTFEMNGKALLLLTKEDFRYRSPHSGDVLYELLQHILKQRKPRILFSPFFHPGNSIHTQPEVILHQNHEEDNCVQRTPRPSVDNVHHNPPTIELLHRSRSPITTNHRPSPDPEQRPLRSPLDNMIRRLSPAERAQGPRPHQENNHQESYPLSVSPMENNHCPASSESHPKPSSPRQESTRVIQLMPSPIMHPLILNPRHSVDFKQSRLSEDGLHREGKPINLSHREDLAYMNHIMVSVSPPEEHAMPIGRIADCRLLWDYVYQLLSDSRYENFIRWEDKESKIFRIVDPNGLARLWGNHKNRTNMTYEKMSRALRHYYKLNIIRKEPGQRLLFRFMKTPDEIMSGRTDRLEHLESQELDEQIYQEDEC
# Sequence of ELF4 (Q99607 whole entry): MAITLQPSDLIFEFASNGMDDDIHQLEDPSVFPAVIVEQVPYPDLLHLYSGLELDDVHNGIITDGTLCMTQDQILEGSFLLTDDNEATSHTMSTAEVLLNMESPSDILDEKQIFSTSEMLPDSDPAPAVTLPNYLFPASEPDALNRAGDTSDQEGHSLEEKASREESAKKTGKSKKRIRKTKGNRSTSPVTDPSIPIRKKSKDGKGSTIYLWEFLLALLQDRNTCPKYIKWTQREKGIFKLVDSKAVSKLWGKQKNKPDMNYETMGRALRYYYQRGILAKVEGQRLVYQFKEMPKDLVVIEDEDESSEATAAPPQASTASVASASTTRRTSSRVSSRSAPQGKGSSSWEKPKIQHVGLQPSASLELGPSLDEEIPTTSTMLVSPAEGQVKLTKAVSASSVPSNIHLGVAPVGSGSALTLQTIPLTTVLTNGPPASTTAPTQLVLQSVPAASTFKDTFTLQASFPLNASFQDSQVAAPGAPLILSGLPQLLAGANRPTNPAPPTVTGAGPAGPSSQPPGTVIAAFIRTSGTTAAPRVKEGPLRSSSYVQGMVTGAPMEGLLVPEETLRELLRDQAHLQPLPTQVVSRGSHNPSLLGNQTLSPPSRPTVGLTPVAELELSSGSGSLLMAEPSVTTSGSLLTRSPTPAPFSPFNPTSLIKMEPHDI
# Sequence of HSF1 (Q00613 whole entry): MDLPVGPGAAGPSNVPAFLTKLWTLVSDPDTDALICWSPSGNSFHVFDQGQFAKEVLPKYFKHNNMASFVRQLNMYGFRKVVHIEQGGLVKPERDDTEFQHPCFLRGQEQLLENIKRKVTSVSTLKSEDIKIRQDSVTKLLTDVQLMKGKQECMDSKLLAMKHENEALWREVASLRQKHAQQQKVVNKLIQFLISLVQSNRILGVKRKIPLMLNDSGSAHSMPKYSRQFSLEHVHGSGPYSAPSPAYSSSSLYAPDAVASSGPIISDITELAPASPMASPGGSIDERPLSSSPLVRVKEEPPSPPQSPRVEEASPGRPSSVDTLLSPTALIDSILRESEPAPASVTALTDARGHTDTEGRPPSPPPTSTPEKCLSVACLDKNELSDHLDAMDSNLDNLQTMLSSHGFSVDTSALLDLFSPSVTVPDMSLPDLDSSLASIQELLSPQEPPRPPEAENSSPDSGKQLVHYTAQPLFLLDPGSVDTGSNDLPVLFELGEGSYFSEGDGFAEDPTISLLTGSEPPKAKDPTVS
sequence,measurement,setting,value
TCTCTT,binding signal,[1],"1.41 fold enrichment (6-mer frequency, TF over GST control)"
same,binding signal,[2],"1.39 fold enrichment (6-mer frequency, TF over GST control)"
same,binding signal,[3],"1.39 fold enrichment (6-mer frequency, TF over GST control)"
same,binding signal,[4],"1.34 fold enrichment (6-mer frequency, TF over GST control)"
same,binding signal,[5],"1.34 fold enrichment (6-mer frequency, TF over GST control)"
same,binding signal,[6],"1.49 fold enrichment (6-mer frequency, TF over GST control)"
same,binding signal,[7],"1.37 fold enrichment (6-mer frequency, TF over GST control)"
same,binding signal,[8],"1.28 fold enrichment (6-mer frequency, TF over GST control)"
same,binding signal,[9],"1.58 fold enrichment (6-mer frequency, TF over GST control)"
same,binding signal,[10],"1.42 fold enrichment (6-mer frequency, TF over GST control)"
same,binding signal,[11],"1.37 fold enrichment (6-mer frequency, TF over GST control)"
same,binding signal,[12],"1.49 fold enrichment (6-mer frequency, TF over GST control)"
same,binding signal,[13],"1.37 fold enrichment (6-mer frequency, TF over GST control)"
same,binding signal,[14],"1.32 fold enrichment (6-mer frequency, TF over GST control)"
same,binding signal,[15],"1.17 fold enrichment (6-mer frequency, TF over GST control)"
same,binding signal,[16],"1.39 fold enrichment (6-mer frequency, TF over GST control)"
same,binding signal,[17],"1.44 fold enrichment (6-mer frequency, TF over GST control)"
same,binding signal,[18],"1.36 fold enrichment (6-mer frequency, TF over GST control)"
